# Reference: PubChem BioAssay (Tox21)
# Results filed as inconclusive are left out. A call without a number means that no potency is given here. Unmarked numbers belong to inactive results. The source made the active and inactive calls. Unless noted, the call rests on the fitted dose curve; in most records, active means well fitted curve in the direction sought with a large enough effect in the repeat runs; inconclusive means weak or mixed curves; inactive means no such curve, though single readings can be large; an effect the other way counts as inactive or inconclusive.
# Legend:
# [1] = qHTS assay to identify small molecule agonists of the RXR signaling pathway - cell viability counter screen (AID 1159529); further: nearly all actives have a fitted effect of over 50% in size; further: potency means the concentration at half of the fitted maximal effect
# How it was run: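 Viability read-out for the RXR-alpha agonist qHTS: luminescent CellTiter-Glo signal after 30 min at RT. HEK 293T bla reporter cells, 2% charcoal-stripped FBS, 16 hr compound incubation; tetraoctyl ammonium bromide as cytotoxic control.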
# [2] = qHTS assay to identify small molecule antagonists of the retinoid acid receptor (RAR) signaling pathway - cell viability counter screen (AID 1159551); further: nearly all actives have a fitted effect of over 35% in size
# How it was run: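 Measured by luminescent ATP detection, viability reflects C3RL4 cells treated 6 h at 37 C with test chemicals in the presence of 1 uM (final) retinol.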
# [3] = qHTS assay to identify small molecule antagonists of the retinoic acid receptor (RAR) signaling pathway (AID 1159552; further: nearly all actives have a fitted effect of over 50% in size)
# How it was run: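 Using a RARE-driven luciferase construct in C3RL4 cells, retinol at 1 uM final provided the agonist stimulus while compounds were co-applied. After 6 hours at 37 C, luminescence was recorded to flag inhibitors of retinol signaling.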
# [4] = qHTS assay to identify small molecule agonists of the retinoic acid receptor (RAR) signaling pathway (AID 1159553)
# How it was run: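 6 hr compound exposure (DMSO vehicle) of overnight-plated C3RL4 RARE-luc cells at 37 C; luminescence quantified after 30 min RT with luciferase reagent.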
# [5] = qHTS assay to identify small molecule antagonists of the estrogen related receptor (ERR) signaling pathway from Tox21 library - cell viability counter screen (AID 1224834); further: nearly all actives have a fitted effect of over 30% in size; further: potency means the concentration at half of the fitted maximal effect
# How it was run: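 Seeded ERR cells were rested 6 h at 37 C/5% CO2 before compounds, positive and negative controls or DMSO were added. Incubation continued for 17.5 h, and viability was then quantified by CellTiter-Fluor fluorescence.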
# [6] = biological target: Luciferin 4-monooxygenase (Photinus pyralis) (UniProt P08659); assay: qHTS assay to identify small molecule inhibitors of firefly luciferase (AID 1224835); further: series mostly up to about 120 µM; nearly all actives have a fitted effect of over 25% in size
# Sequence of Luciferin 4-monooxygenase (Photinus pyralis) (P08659 whole entry, looked up): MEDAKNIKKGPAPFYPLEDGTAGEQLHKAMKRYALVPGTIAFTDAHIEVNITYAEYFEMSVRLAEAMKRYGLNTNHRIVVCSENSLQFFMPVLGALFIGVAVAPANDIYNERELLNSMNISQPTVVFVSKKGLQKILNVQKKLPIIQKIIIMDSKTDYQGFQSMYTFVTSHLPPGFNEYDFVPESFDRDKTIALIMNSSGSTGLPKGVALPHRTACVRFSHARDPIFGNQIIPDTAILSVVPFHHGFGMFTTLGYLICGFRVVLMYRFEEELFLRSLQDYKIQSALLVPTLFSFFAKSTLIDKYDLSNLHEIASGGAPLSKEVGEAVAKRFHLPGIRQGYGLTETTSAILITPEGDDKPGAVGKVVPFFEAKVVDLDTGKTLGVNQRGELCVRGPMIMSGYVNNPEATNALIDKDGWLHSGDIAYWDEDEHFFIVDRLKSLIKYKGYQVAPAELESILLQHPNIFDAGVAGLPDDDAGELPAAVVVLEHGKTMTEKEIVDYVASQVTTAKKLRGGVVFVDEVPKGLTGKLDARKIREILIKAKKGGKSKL
# How it was run: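 Biochemical qHTS: compounds run as interplate titrations against purified firefly enzyme, with D-luciferin and ATP each at its KM concentration. Light output recorded by CCD imaging.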
# [7] = qHTS assay to identify small molecule agonists of the constitutive androstane receptor (CAR) signaling pathway - cell viability counter screen (AID 1224836); further: nearly all actives have a fitted effect of over 45% in size; further: potency means the concentration at half of the fitted maximal effect
# How it was run: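 Multiplexed viability check: HepG2-CYP2B6-hCAR cells, 15-point compound dosing, 0.75 uM PK11195 final, 23 h at 37 C, CellTiter-Fluor fluorescence.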
# [8] = qHTS assay to identify small molecule antagonists of the constitutive androstane receptor (CAR) signaling pathway - cell viability counter screen (AID 1224837); further: nearly all actives have a fitted effect of over 45% in size; further: potency means the concentration at half of the fitted maximal effect
# How it was run: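 To flag cytotoxic false antagonists, HepG2 hCAR/CYP2B6-2.2kb cells were treated 23 hr with 15-concentration compound series and 50 nM CITCO at 37 C/5% CO2; CellTiter-Fluor fluorescence was the measured end point.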
# [9] = biological target: Nuclear receptor subfamily 1 group I member 3 (Homo sapiens) (UniProt Q14994); assay: qHTS assay to identify small molecule antagonists of the constitutive androstane receptor (CAR) signaling pathway (AID 1224838);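 further: HepG2 cells stably expressing hCAR with CYP2B6 luciferase reporter stimulated by CITCO; nearly all actives have a fitted effect of over 40% in size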
# Sequence of Nuclear receptor subfamily 1 group I member 3 (Homo sapiens) (Q14994 whole entry, looked up): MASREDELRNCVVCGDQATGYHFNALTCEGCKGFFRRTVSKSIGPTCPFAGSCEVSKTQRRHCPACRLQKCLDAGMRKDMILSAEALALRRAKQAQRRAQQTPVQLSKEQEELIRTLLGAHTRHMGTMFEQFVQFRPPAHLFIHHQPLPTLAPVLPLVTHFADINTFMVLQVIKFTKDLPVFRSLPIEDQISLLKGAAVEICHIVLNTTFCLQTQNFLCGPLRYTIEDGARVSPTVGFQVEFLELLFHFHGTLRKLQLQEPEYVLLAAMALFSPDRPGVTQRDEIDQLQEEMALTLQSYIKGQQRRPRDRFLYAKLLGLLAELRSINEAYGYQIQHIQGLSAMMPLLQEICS
# How it was run: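 Human hepatoma HepG2 cells expressing hCAR and a CYP2B6 promoter (2.2 kb) luciferase construct; compound titration (15 points) with 50 nM CITCO final, 24 h at 37 C/5% CO2; luminescence via ONE-Glo after 30 min at room temperature.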
# [10] = biological target: Nuclear receptor subfamily 1 group I member 3 (Homo sapiens) (UniProt Q14994); assay: qHTS assay to identify small molecule agonists of the constitutive androstane receptor (CAR) signaling pathway (AID 1224839); further: nearly all actives have a fitted effect of over 15% in size; further: potency means the concentration at half of the fitted maximal effect
# How it was run: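 Using human hepatoma HepG2 cells engineered with hCAR and a CYP2B6-2.2kb reporter, 15-concentration compound series were incubated 24 h alongside PK11195 at 0.75 uM final, with luminescence quantified afterwards.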
# [11] = qHTS assay to identify small molecule antagonists of the estrogen related receptor signaling pathway with the pleiotropic PPARgamma coactivator (PGC) from Tox21 10K library - cell viability counter screen (AID 1224840; active means well fitted cell-killing curve with a large enough effect in the repeat runs, not every such curve was filed as active; further: nearly all actives have a fitted effect of over 40% in size; further: potency means the concentration at half of the fitted maximal effect)
# How it was run: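 Seeded PGC/ERR cells (2,000/well, 6 h, 37 C/5% CO2) get compound by pin tool; 17.5 h incubation at 37 C; CellTiter-Fluor added, 30 min, fluorescence measured.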
# [12] = qHTS assay to identify small molecule agonists of the hypoxia (HIF-1) signaling pathway - cell viability counter screen (AID 1224844; calls by dose curve; further: nearly all actives have a fitted effect of over 50% in size)
# How it was run: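 HRE-bla ME-180; 0.5% dFBS; cpd 17 h, 37C, 5% CO2; CellTiter-Glo lum., 30 min RT, post-FRET read, same wells.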
# [13] = biological target: Thyrotropin receptor (Homo sapiens) (UniProt P16473); assay: qHTS assay to identify small molecule agonists of the thyroid stimulating hormone receptor (TSHR) signaling pathway (AID 1224843; calls by dose curve; further: nearly all actives have a fitted effect of over 45% in size)
# Sequence of Thyrotropin receptor (Homo sapiens) (P16473 whole entry, looked up): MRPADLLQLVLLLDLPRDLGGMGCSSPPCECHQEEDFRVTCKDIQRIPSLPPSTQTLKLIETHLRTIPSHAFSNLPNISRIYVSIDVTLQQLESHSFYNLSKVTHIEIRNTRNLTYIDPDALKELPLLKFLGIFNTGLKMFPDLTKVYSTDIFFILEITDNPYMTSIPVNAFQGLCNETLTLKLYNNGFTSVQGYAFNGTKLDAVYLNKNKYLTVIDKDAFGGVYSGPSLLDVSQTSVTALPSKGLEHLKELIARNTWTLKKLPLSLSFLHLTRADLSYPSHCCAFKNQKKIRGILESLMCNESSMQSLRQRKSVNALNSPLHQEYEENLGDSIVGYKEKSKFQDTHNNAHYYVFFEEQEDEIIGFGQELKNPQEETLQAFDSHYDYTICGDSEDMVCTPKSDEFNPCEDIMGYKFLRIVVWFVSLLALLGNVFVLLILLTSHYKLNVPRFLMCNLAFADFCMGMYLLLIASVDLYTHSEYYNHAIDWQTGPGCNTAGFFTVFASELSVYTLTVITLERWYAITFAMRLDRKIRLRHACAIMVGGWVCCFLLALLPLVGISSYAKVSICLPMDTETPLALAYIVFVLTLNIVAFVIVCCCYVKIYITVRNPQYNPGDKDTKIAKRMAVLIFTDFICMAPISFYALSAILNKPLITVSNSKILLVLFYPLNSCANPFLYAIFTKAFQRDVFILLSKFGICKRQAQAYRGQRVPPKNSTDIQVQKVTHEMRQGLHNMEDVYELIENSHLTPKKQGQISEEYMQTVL
# How it was run: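 Agonist-mode screen: TSHR HEK293 cells received test chemicals for half an hour at room temperature, then HTRF cAMP detection reagents for one hour prior to fluorescence measurement. Each chemical ran as a 15-concentration series, triplicated.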
# [14] = qHTS assay to identify small molecule agonists of the estrogen related receptor signaling pathway with the pleiotropic PPARgamma coactivator (PGC) from Tox21 10K library (AID 1224842); further: nearly all actives have a fitted effect of over 15% in size
# How it was run: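 PGC/ERR reporter cell line, 2,000 cells per well, incubated 6 h at 37 C before 23 nL compound in DMSO was added. After 18 h at 37 C, One-Glo luminescence read following 30 min at room temperature.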
# [15] = qHTS assay to identify small molecule antagonists of the estrogen related receptor (ERR) signaling pathway (AID 1224819; further: series mostly up to about 46 µM; nearly all actives have a fitted effect of over 50% in size)
# How it was run: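 Compounds dissolved in DMSO were pin-transferred onto ERR cells that had been plated 6 h earlier, and cells were then incubated 18 h at 37 C; signal was luciferase luminescence via One-Glo.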
# [16] = qHTS assay to identify small molecule agonists of the estrogen related receptor (ERR) signaling pathway (AID 1224820)
# How it was run: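 After 6 h plating (2,000 cells/well) and 18 h compound treatment at 37 C, ERR cells were lysed with One-Glo and luminescence read after 30 min at room temperature.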
# [17] = test system: estrogen-related receptor alpha (ERRalpha) with PGC-1alpha coactivator, human; assay: qHTS assay to identify small molecule antagonists of the estrogen related receptor signaling pathway with the pleiotropic PPARgamma coactivator (PGC) (AID 1224821; calls by dose curve)
# How it was run: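 Luminescence from One-Glo luciferase reagent (30 min, room temperature) measured after 18 h compound treatment at 37 °C. Cells carry the PGC/ERR reporter and were seeded 6 h prior to dosing.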
# [18] = qHTS assay to identify small molecule antagonists of the estrogen related receptor signaling pathway with the pleiotropic PPARgamma coactivator (PGC) cell viability counter screen (AID 1224822; further: series mostly up to about 46 µM)
# How it was run: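 Counter screen for cell viability: PGC/ERR cells, 6 h pre-incubation after plating, 17.5 h compound exposure at 37 C, fluorescence from CellTiter-Fluor after 30 min.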
# [19] = qHTS assay to identify small molecule agonists of the estrogen related receptor signaling pathway with the pleiotropic PPARgamma coactivator (PGC) (AID 1224823)
# How it was run: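 Luminescence from One-Glo reagent (30 min, room temperature) was read after 18 h compound treatment at 37 C of PGC/ERR cells plated 6 h beforehand; compounds delivered in DMSO by pin tool.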
# [20] = qHTS assay to identify small molecule antagonists of the estrogen related receptor signaling pathway with the pleiotropic PPARgamma coactivator (PGC) from Tox21 10K library (AID 1224841; call rule not given here; further: potency means the concentration at half of the fitted maximal effect)
# How it was run: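 Test chemicals dissolved in DMSO were applied to pre-incubated (6 h) PGC/ERR cells at 2,000 cells/well for an 18 h, 37 C treatment; reporter luminescence was then read using One-Glo.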
SMILES,Potency [1],Potency [2],Potency [3],Potency [4],Potency [5],Potency [6],Potency [7],Potency [8],Potency [9],Potency [10],Potency [11],Potency [12],Potency [13],Potency [14],Potency [15],outcome [16],Potency [17],outcome [18],outcome [19],Potency [20]
C=C(C)C(=O)OCCO,inactive,inactive,inactive,inactive,inactive,inactive,inactive,inactive,inactive,inactive,inactive,inactive,–,–,–,–,–,–,–,–
O=CC1CC=CCC1 (stereo not drawn),inactive,inactive,inactive,inactive,inactive,inactive,inactive,inactive,inactive,inactive,inactive,inactive,inactive,–,–,–,–,–,–,–
CCC(=O)O[C@]1(C(=O)CCl)[C@@H](C)C[C@H]2[C@@H]3CCC4=CC(=O)C=C[C@]4(C)[C@@]3(F)[C@@H](O)C[C@@]21C,inactive,inactive,inactive,inactive,inactive,inactive,inactive,inactive,inactive,inactive,inactive,–,inactive,–,–,–,–,–,–,–
CCOCC(O)COc1ccc(NC(=O)CC[S+](C)C)cc1 (stereo not drawn),inactive,inactive,inactive,inactive,inactive,inactive,inactive,inactive,inactive,–,inactive,inactive,inactive,–,–,–,–,–,–,–
CCCCOC(=O)CCCCCCCC(=O)OCCCC,inactive,inactive,inactive,inactive,inactive,inactive,inactive,inactive,inactive,inactive,inactive,inactive,–,inactive,–,–,–,–,–,–
COc1cc2nc(N(C)CCCNC(=O)C3CCCO3)nc(N)c2cc1OC (stereo not drawn),inactive,inactive,inactive,inactive,–,–,–,inactive,–,–,inactive,inactive,inactive,–,inactive,inactive,inactive,inactive,inactive,15 µM (active)
CN(C)CCN(Cc1ccsc1)c1ccccn1,inactive,inactive,inactive,inactive,inactive,inactive,inactive,inactive,inactive,inactive,inactive,inactive,–,–,–,–,–,–,–,–
CC1OC(=O)C(C)OC1=O (stereo not drawn),inactive,inactive,inactive,inactive,inactive,inactive,inactive,inactive,inactive,inactive,inactive,inactive,inactive,–,–,–,–,–,–,–
C=C(C)C(=O)OCC,inactive,inactive,inactive,inactive,inactive,inactive,inactive,inactive,–,–,inactive,inactive,–,inactive,–,–,–,–,–,inactive
O=C(O)c1nc(Cl)c(Cl)c(Cl)c1Cl,inactive,inactive,inactive,inactive,inactive,inactive,inactive,inactive,inactive,17.2 µM (active),inactive,inactive,–,–,–,–,–,–,–,–
CC(=O)OC[C@H]1O[C@@H](n2ncc(=O)[nH]c2=O)[C@H](OC(C)=O)[C@@H]1OC(C)=O,inactive,inactive,inactive,inactive,inactive,inactive,inactive,inactive,inactive,inactive,inactive,inactive,inactive,–,–,–,–,–,–,–
C#Cc1cccc(Nc2ncnc3cc(OCCOC)c(OCCOC)cc23)c1,inactive,inactive,inactive,inactive,8.41 µM (active),inactive,inactive,inactive,inactive,7.5 µM (active),inactive,inactive,–,inactive,–,–,–,–,–,8.41 µM (active)
Cc1cccc(C)c1OCC(=O)N[C@@H](Cc1ccccc1)[C@@H](O)C[C@H](Cc1ccccc1)NC(=O)[C@H](C(C)C)N1CCCNC1=O,23.9 µM (active),inactive,inactive,inactive,21.1 µM (active),inactive,18.8 µM (active),13.3 µM (active),–,–,33.5 µM (active),–,inactive,inactive,–,–,–,–,–,–
Nc1cc(C(=O)O)c(O)c(S(=O)(=O)O)c1,inactive,inactive,inactive,inactive,inactive,inactive,inactive,inactive,inactive,inactive,inactive,inactive,inactive,inactive,–,–,–,–,–,–
C=C(C)C(=O)OCCOCC,inactive,inactive,inactive,inactive,inactive,inactive,inactive,inactive,inactive,–,inactive,inactive,–,–,–,–,–,–,–,–
COC(C)(C)CCO,inactive,inactive,inactive,inactive,inactive,inactive,inactive,inactive,inactive,inactive,inactive,inactive,inactive,inactive,–,–,–,–,–,inactive
OCCNCc1ccccc1,inactive,inactive,inactive,inactive,inactive,inactive,inactive,inactive,inactive,inactive,inactive,inactive,–,–,–,–,–,–,–,–
C[C@@H]1C[C@H]2[C@@H]3CCC4=CC(=O)C=C[C@]4(C)[C@@]3(F)[C@@H](O)C[C@]2(C)[C@@]1(O)C(=O)COC(=O)c1ccncc1,inactive,inactive,inactive,inactive,inactive,–,inactive,inactive,inactive,inactive,inactive,–,inactive,–,–,–,–,–,–,–
CCCCc1ncc(/C=C(\Cc2cccs2)C(=O)O)n1Cc1ccc(C(=O)O)cc1,inactive,inactive,inactive,–,inactive,–,inactive,inactive,inactive,inactive,inactive,inactive,inactive,–,–,–,–,inactive,–,–
